From PubChem BioAssay AID602449 (Sanford-Burnham Center for Chemical Genomics, 2012)
The whole screen tested about 360,000 compounds, of which about 5,000 (1.4%) were called active. The list comes from a sample in which actives are over-represented; it also holds similar structures and randomly drawn compounds. Unmarked numbers belong to inactive results.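 How the source made its calls: active means inhibition of 50% or more, scaled per plate between neutral and stimulator controls; inactive means the rest.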

assay: blockers of Ca2+-induced mitochondrial swelling – biochemical, isolated mouse mitochondria, absorbance, primary screen (AID 602449); conditions: 30 min, at 10 µM, stronger effect = higher value;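 further: 0% = DMSO wells given calcium and 100% = 1 mM EGTA wells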

Which inhibition does the source give for `CN(C)C(CNC(=O)c1cc2ccccc2o1)c1ccccc1` (stereo unspecified) here?
Its inhibition is 0.1%.

Which inhibition does the source give for `CC1C/C(=N/NC(=O)c2cccs2)CC(C)(C)C1` (stereo unspecified) here?
Its inhibition is -1%.

With `O=C(NNC(=O)c1ccc(-n2cncn2)c([N+](=O)[O-])c1)c1ccccc1` as the compound, how does the inhibition read?
Its inhibition is -2.8%.

For `CCCNC(=O)C1(C)CCN1C(=O)C1(c2ccccc2)CC1` (stereo unspecified), which inhibition is on record?
The inhibition was -0.6%.

With `COc1cccc(C(=O)CC(=O)C(=O)Nc2ccc([N+](=O)[O-])cc2C)c1` as the compound, how does the inhibition read?
The inhibition was -17.7%.

For `CC(=O)c1ccc(NC(=O)Nc2ccc([N+](=O)[O-])cc2C)cc1`, which inhibition is on record?
Its inhibition is 94.4% (active).

With `O=C(Nc1cccc(Br)c1)C1CC(=O)N(C2CCCC2)C1` (stereo unspecified) as the compound, how does the inhibition read?
Its inhibition is -0.1%.

With `CS(=O)(=O)c1ccccc1C(=O)Nc1ccc2sccc2c1` as the compound, how does the inhibition read?
The inhibition was -0.4%.

For `Cc1cccc(NC(=O)Nc2cccc(Oc3c(F)c(F)c(F)c(F)c3F)c2)c1`, which inhibition is on record?
The inhibition was 93.2% (active).

For `CC(C)c1ccc(NC(=O)NC2CCCCC2)cc1`, which inhibition is on record?
The inhibition was 0.2%.

Which inhibition does the source give for `Cc1ccc(NC(=O)OCCNC(=O)c2ccncc2)cc1` here?
Its inhibition is -2.2%.

For `COc1ccc(N2CCN(C(=O)CCc3nc(-c4ccc(C)cc4)no3)CC2)cc1`, which inhibition is on record?
The inhibition was -0.2%.

Which inhibition does the source give for `COc1ccc(S(=O)(=O)N2CCOCC2)cc1NC(=O)Cc1c(F)cccc1Cl` here?
Its inhibition is -0.8%.

For `O=C(CN(C(=O)CCC(=O)Nc1nccs1)c1ccc(F)cc1)NCc1ccc2c(c1)OCO2`, which inhibition is on record?
The inhibition was -0.8%.

With `CC1CCCC(C)N1C(=O)COC(=O)c1ccccc1C(=O)c1ccccc1` (stereo unspecified) as the compound, how does the inhibition read?
Its inhibition is -1.2%.

With `COCCSc1nnc(NC(=O)c2cc(OC)c(OC)cc2[N+](=O)[O-])s1` as the compound, how does the inhibition read?
The inhibition was -2.4%.

Which inhibition does the source give for `CCCCN1C(=O)C(CC(=O)NCc2cccs2)CC(C(=O)N2CCCCCC2)=C1C` (stereo unspecified) here?
Its inhibition is -0.8%.

For `CC(=O)Nc1cc(-c2ccc(N3CCN(C)CC3)cc2)cn2c(-c3cccc(C(=O)N(C)C)c3)cnc12`, which inhibition is on record?
Its inhibition is 0.5%.

For `COc1cccc(C(O)c2ncc(-c3ccc4ccccc4c3)[nH]2)c1` (stereo unspecified), which inhibition is on record?
Its inhibition is -0.1%.

With `COc1ccc(NC(=O)NCCN2CCN(c3ccc(C)cc3)CC2)c(Cl)c1` as the compound, how does the inhibition read?
Its inhibition is 0.3%.

With `CC(=O)c1c(C)[nH]c(C(=O)OCC(=O)Nc2sc3c(c2C#N)CCCC3)c1C` as the compound, how does the inhibition read?
The inhibition was 98.8% (active).

With `COc1cc(NS(=O)(=O)c2ccc(NC(C)=O)cc2)cc(OC)c1` as the compound, how does the inhibition read?
Its inhibition is 54% (active).

With `CCOC(=O)Cn1c2c(c(-c3ccccc3OC)cc1=O)CCCC2` as the compound, how does the inhibition read?
The inhibition was -1.1%.

Which inhibition does the source give for `Cc1ccc(NC(=O)Nc2nnc(-c3ccncc3)s2)cc1` here?
Its inhibition is 77.2% (active).

Which inhibition does the source give for `COc1ccc(C)cc1NC(=S)Nc1ccccc1SC` here?
The inhibition was 0.6%.

With `O=C(CN1CCN(c2ccccc2O)CC1)NC(=O)NCc1ccccc1` as the compound, how does the inhibition read?
The inhibition was 1.2%.

For `Cc1c(NC(=S)Nc2ccccc2)c(=O)n(-c2ccccc2)n1C`, which inhibition is on record?
Its inhibition is 0.8%.

For `S=C(NCc1ccc(Cl)cc1)NC12CC3CC(CC(C3)C1)C2`, which inhibition is on record?
The inhibition was 96.8% (active).

With `COc1ccc(C)cc1Nc1n[n+](-c2ccccc2)c(-c2cccc(Cl)c2Cl)s1` as the compound, how does the inhibition read?
The inhibition was 1.4%.

For `CCCCn1c(N)c(N(CCC(C)C)C(=O)c2ccc([N+](=O)[O-])o2)c(=O)[nH]c1=O`, which inhibition is on record?
The inhibition was -0.3%.

For `Cc1ccc(NC(=O)c2sccc2C)cc1[N+](=O)[O-]`, which inhibition is on record?
Its inhibition is -8.8%.

With `Cc1cccc(NS(=O)(=O)c2ccc(C(=O)NCC(C)(C)N3CCOCC3)cc2)c1C` as the compound, how does the inhibition read?
The inhibition was 1.5%.

For `COc1ccc(S(=O)(=O)NCC2CCCN(C(=O)c3occc3C)C2)cc1` (stereo unspecified), which inhibition is on record?
The inhibition was -0.5%.

Which inhibition does the source give for `CN(C)CCn1c2c(c(SCC(=O)NCc3ccccc3)nc1=O)CCC2` here?
Its inhibition is -1%.

Which inhibition does the source give for `COc1cc(/C=N/N=C(\N)c2nonc2N)cc(OC)c1OC` here?
The inhibition was -1.6%.

With `CCc1ccc(C(=O)CSc2nnc(C)c(=O)[nH]2)cc1` as the compound, how does the inhibition read?
Its inhibition is 0.8%.

For `O=C(c1ccncc1)N1CCN(S(=O)(=O)c2cccc([N+](=O)[O-])c2)CC1`, which inhibition is on record?
Its inhibition is -0.5%.

With `CCOC(=O)N1CCN(C(=O)C2CCCN(c3ncnc4c3sc3cccc(F)c34)C2)CC1` (stereo unspecified) as the compound, how does the inhibition read?
The inhibition was 20.7%.

With `NC[C@H](Cc1ccccc1)NCCc1cc(C(F)(F)F)cc(C(F)(F)F)c1` as the compound, how does the inhibition read?
The inhibition was 88.5% (active).

For `N#CCCN(C(=S)Nc1ccc(Cl)c(Cl)c1)C1CCCCC1`, which inhibition is on record?
Its inhibition is 64.3% (active).

With `O=C(c1cccc(N2CCCC2=O)c1)N1CCOCC1` as the compound, how does the inhibition read?
The inhibition was -0.5%.

For `COC(=O)C1=CN(c2c(C)cc(C)cc2C)C(N)=C(C#N)C1c1cccc(F)c1` (stereo unspecified), which inhibition is on record?
The inhibition was 1.1%.

With `O=C(Nc1ccc2ccccc2c1)Nc1ccc2snnc2c1` as the compound, how does the inhibition read?
Its inhibition is 99.8% (active).

For `Cc1ccc(C)c(NC(=O)COC(=O)c2nn(C)c(=O)c3ccccc23)c1`, which inhibition is on record?
Its inhibition is 1.4%.

For `O=C(COC(=O)c1cnccn1)Nc1ccc(Cl)cc1C(F)(F)F`, which inhibition is on record?
Its inhibition is -0.1%.

With `COCCNC(=O)CSc1nc2sccc2c(=O)n1-c1ccccc1` as the compound, how does the inhibition read?
The inhibition was 0%.

For `Cc1nc2c(OCc3ccc(Cl)cc3Cl)cccn2c1N(C)CC1CC1`, which inhibition is on record?
Its inhibition is 82.3% (active).

Which inhibition does the source give for `CN1CCN(CCNC(=O)Nc2ccc([N+](=O)[O-])cc2)CC1` here?
Its inhibition is 93.8% (active).

Which inhibition does the source give for `O=C(Cc1ccccc1)Nc1c(C(=O)N2CCCCCC2)cnn1-c1ccccc1` here?
Its inhibition is -1.2%.

For `O=C(CSc1nc(C2CC2)nc2ccccc12)Nc1cccc(O)c1`, which inhibition is on record?
The inhibition was -0.4%.

With `O=C1CCC(C(=O)OCC(=O)Nc2ccc(OC(F)F)cc2)=NN1` as the compound, how does the inhibition read?
The inhibition was -0.6%.

With `CCN1CCC2(CC1)N=C(c1ccc(F)cc1)C(=S)N2C(=O)c1ccc(C)cc1` as the compound, how does the inhibition read?
The inhibition was -2.8%.

For `C[C@H]1CN([C@@H](C)CO)C(=O)CCCn2cc(nn2)CO[C@@H]1CN(C)S(=O)(=O)c1ccccc1C#N`, which inhibition is on record?
The inhibition was -0.4%.

Which inhibition does the source give for `Cc1cc(C=O)c(C)n1-c1ccc(NC2CCCCC2)c([N+](=O)[O-])c1` here?
Its inhibition is 80.6% (active).

Which inhibition does the source give for `O=C(CN(Cc1ccccc1)C(=O)c1ccc2c(c1)OCCO2)NCc1ccc2c(c1)OCO2` here?
Its inhibition is -5.6%.

Which inhibition does the source give for `COc1ccc(N2CC(C(=O)NCCN3C(=O)S/C(=C\c4cccnc4)C3=O)CC2=O)c(OC)c1` (stereo unspecified) here?
The inhibition was -0.2%.

Which inhibition does the source give for `CN(Cc1c(F)cccc1Cl)S(=O)(=O)c1cccs1` here?
The inhibition was -1.8%.

For `Cc1nnc(SC(C(=O)Nc2cc(Cl)cc(Cl)c2)c2ccccc2)[nH]c1=O` (stereo unspecified), which inhibition is on record?
The inhibition was 86.4% (active).

With `Clc1ccc(C2=CSC3=Nc4cccc5cccc(c45)N23)cc1` as the compound, how does the inhibition read?
The inhibition was 6.8%.

For `COc1ccc(CCNC(=O)COC(=O)Cc2cc(OC)c(OC)c(OC)c2)cc1`, which inhibition is on record?
Its inhibition is 0%.

For `CCOC(=O)c1c(NC(=O)CSc2cn(CC)c3ccccc23)sc2c1CCC2`, which inhibition is on record?
Its inhibition is 59.8% (active).
